{"source": "paper PMC4336329", "about": "(PLoS ONE, 2015)", "note": "About 14,000 (4.5%) of roughly 310,000 compounds showed an effect of 50% or more. The effect is printed as a negative number. The full list was thinned out, with strong results kept by preference.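 Also: peak tail current of the secondary pulse compared with the same well before compound.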", "data": [{"molecular_target": "human ether-à-go-go-related gene (hERG) potassium channel (human, UniProt Q12809)", "sequence (Q12809 whole entry, looked up)": "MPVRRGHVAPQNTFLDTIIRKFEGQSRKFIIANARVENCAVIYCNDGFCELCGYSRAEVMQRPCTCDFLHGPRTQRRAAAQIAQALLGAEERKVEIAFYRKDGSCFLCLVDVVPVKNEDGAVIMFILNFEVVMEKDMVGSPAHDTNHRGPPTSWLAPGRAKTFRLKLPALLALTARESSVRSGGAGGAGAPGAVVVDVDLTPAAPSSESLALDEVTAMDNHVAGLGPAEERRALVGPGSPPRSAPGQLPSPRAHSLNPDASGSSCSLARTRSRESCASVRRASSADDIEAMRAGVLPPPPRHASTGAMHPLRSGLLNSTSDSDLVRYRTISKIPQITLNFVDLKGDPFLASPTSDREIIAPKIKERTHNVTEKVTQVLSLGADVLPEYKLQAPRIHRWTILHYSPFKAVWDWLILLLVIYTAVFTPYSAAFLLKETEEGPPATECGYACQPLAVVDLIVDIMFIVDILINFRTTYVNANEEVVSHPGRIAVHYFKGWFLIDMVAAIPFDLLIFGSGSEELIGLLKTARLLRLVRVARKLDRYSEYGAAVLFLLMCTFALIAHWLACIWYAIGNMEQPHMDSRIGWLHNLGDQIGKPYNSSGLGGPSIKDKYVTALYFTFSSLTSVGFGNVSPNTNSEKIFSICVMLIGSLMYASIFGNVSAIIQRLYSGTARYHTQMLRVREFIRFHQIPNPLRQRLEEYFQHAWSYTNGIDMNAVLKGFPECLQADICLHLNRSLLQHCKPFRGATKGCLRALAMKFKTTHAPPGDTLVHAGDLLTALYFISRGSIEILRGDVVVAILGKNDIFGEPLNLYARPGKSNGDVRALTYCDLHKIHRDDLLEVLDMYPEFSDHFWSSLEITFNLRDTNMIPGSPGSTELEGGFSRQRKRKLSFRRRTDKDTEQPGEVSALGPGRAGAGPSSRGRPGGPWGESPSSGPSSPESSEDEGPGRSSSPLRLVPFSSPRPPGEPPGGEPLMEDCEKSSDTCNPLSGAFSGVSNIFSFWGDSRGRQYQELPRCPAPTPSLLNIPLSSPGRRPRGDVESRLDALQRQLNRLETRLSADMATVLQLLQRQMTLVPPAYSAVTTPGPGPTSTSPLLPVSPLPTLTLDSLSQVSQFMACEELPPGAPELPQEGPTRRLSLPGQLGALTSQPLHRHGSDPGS", "assay": "primary screen, population patch clamp on CHO cells stably expressing hERG; higher = less effect of the substance", "units": {"hERG current change (%, negative = inhibition) at 10uM": "%"}, "values": [{"smiles": "O=C(NCc1ccccc1Cl)C1CCCN(c2ncnc3c2nc2n3CCCCC2)C1", "note": "(stereo not drawn)", "hERG current change (%, negative = inhibition) at 10uM": -60.8}, {"smiles": "CCOc1ccc(CCNC(=O)c2cccc(S(=O)(=O)N3CC(C)OC(C)C3)c2)cc1OCC", "note": "(stereo not drawn)", "hERG current change (%, negative = inhibition) at 10uM": -27.3}, {"smiles": "CN1C(C(=O)NCc2ccco2)=CC(c2ccc(F)cc2)=NS1(=O)=O", "hERG current change (%, negative = inhibition) at 10uM": -34.2}, {"smiles": "CC1(C)C(=O)Nc2ccccc2N1C(=O)COC(=O)CSc1ccc(Cl)cc1", "hERG current change (%, negative = inhibition) at 10uM": 18.3}, {"smiles": "O=C(NC1CCCC1)C1CCN(C(=O)c2cccc(Cl)c2)CC1", "hERG current change (%, negative = inhibition) at 10uM": -6.41}, {"smiles": "Cc1ccc(-c2c[n+](Cc3ccc(Cl)cc3)c3n2CCC3)cc1.[Cl-]", "hERG current change (%, negative = inhibition) at 10uM": -41.6}, {"smiles": "COCCCn1c(N)c(C(=O)OC(C)COC)c2nc3ccccc3nc21", "note": "(stereo not drawn)", "hERG current change (%, negative = inhibition) at 10uM": 0.737}, {"smiles": "CC1CC(C)CN(CCCNC(=O)c2csc3c2CCCCC3)C1", "note": "(stereo not drawn)", "hERG current change (%, negative = inhibition) at 10uM": -61.2}, {"smiles": "CCc1ccc(Nc2nc(C)cc(C)n2)cc1.Cl", "hERG current change (%, negative = inhibition) at 10uM": -1.21}, {"smiles": "CCOC(=O)N1CCN(/C=C(\\C#N)c2nc3ccccc3s2)CC1", "hERG current change (%, negative = inhibition) at 10uM": -58.5}, {"smiles": "COc1ccccc1C(CNC(=O)c1ccc(NS(=O)(=O)c2ccc(F)c(C)c2)cc1)N(C)C", "note": "(stereo not drawn)", "hERG current change (%, negative = inhibition) at 10uM": -24.4}, {"smiles": "CCn1c(SCC(=O)N=Nc2c(O)[nH]c3ccccc23)nc2ccccc21", "hERG current change (%, negative = inhibition) at 10uM": -11.9}, {"smiles": "CC(C)CCNC(=O)NC(=O)CSc1nnc(-c2ccccc2Br)o1", "hERG current change (%, negative = inhibition) at 10uM": -5.73}, {"smiles": "Cc1ccc(Cl)c(OCC(=O)NC2CCN(Cc3ccccc3)CC2)c1", "hERG current change (%, negative = inhibition) at 10uM": -115}, {"smiles": "O=C(NC(=S)Nc1ccccc1C(=O)O)c1cncc(Br)c1", "hERG current change (%, negative = inhibition) at 10uM": 23}, {"smiles": "CC(C)CCn1c(CN(C)Cc2ccccc2)nc2c1c(=O)n(C)c(=O)n2C", "hERG current change (%, negative = inhibition) at 10uM": -43.9}, {"smiles": "COc1cc2c(cc1NC(=O)CSc1nc3ccc(C)cc3[nH]1)oc1ccccc12", "hERG current change (%, negative = inhibition) at 10uM": 7.65}, {"smiles": "O=C(C1=C[C@@H](c2coc3ccccc3c2=O)C[C@@H](OCCCCO)O1)N1CCN(Cc2ccc3c(c2)OCO3)CC1", "hERG current change (%, negative = inhibition) at 10uM": -49.7}, {"smiles": "O=C(N/N=C/c1ccco1)c1ccc(OCc2ccccc2)cc1", "hERG current change (%, negative = inhibition) at 10uM": 10.9}, {"smiles": "Cc1cc(C)n2nc(C(=O)Nc3ccc4c(c3)OCO4)nc2n1", "hERG current change (%, negative = inhibition) at 10uM": -1.25}, {"smiles": "CCC(=O)/C=C1/Sc2ccc(OC)cc2N1CC", "hERG current change (%, negative = inhibition) at 10uM": -4.45}, {"smiles": "O=C(CCc1ccccc1Cl)Nc1ccc(S(=O)(=O)N2CCOCC2)cc1", "hERG current change (%, negative = inhibition) at 10uM": -4.49}, {"smiles": "Cc1cc(Nc2cccc(F)c2)n2nc(C)nc2n1", "hERG current change (%, negative = inhibition) at 10uM": -12.1}, {"smiles": "COc1ccc(O)c(CN2CCN(C/C=C/c3ccccc3)CC2)c1", "hERG current change (%, negative = inhibition) at 10uM": -51.9}, {"smiles": "O=C(Nc1ccccc1)C(O)C(O)C(=O)Nc1ccccc1", "note": "(stereo not drawn)", "hERG current change (%, negative = inhibition) at 10uM": 16.8}, {"smiles": "CC(=O)c1ccc(NC(=O)CNCc2cccs2)cc1.O=C(O)C(=O)O", "hERG current change (%, negative = inhibition) at 10uM": -0.848}, {"smiles": "Cn1nc(C(=O)N2CCN(S(=O)(=O)c3ccccc3)CC2)c2ccccc2c1=O", "hERG current change (%, negative = inhibition) at 10uM": -23}, {"smiles": "O=C(Cn1ncc2c3ccccc3n(Cc3ccccc3F)c2c1=O)NCCN1CCOCC1", "hERG current change (%, negative = inhibition) at 10uM": -55.2}, {"smiles": "Brc1ccc(OCCCN2CCOCC2)cc1.O=C(O)C(=O)O", "hERG current change (%, negative = inhibition) at 10uM": -28.1}, {"smiles": "Cn1c(CCNC(=O)C(C)(C)C)nc2ccccc21", "hERG current change (%, negative = inhibition) at 10uM": 16.4}, {"smiles": "CN1C2CCC1CC(OC(=O)c1cc(Cl)cc(Cl)c1)C2.Cl", "note": "(stereo not drawn)", "hERG current change (%, negative = inhibition) at 10uM": -57.4}, {"smiles": "CN(C/C(O)=C(\\C#N)c1ccccc1)C1CCCCC1", "hERG current change (%, negative = inhibition) at 10uM": -0.409}, {"smiles": "NC(=O)C1(N2CCCCC2)CCN(Cc2ccc(Br)cc2)CC1", "hERG current change (%, negative = inhibition) at 10uM": -51}, {"smiles": "O=C(OCCN(CCOC(=O)c1ccncc1)S(=O)(=O)c1cccs1)c1ccncc1", "hERG current change (%, negative = inhibition) at 10uM": -77.3}, {"smiles": "CCC(=O)N1CCN(c2ccccc2NC(=O)c2ccc([N+](=O)[O-])o2)CC1", "hERG current change (%, negative = inhibition) at 10uM": -69}, {"smiles": "CCCOc1ccc(N2CC(C(=O)Nc3ccccc3F)CC2=O)cc1", "note": "(stereo not drawn)", "hERG current change (%, negative = inhibition) at 10uM": -3.15}, {"smiles": "c1ccc(-n2cnc3cc(NCc4ccco4)ccc32)cc1", "hERG current change (%, negative = inhibition) at 10uM": -49.8}, {"smiles": "CCCCCCCNC(=O)C1(CC2CC(c3cccc(Br)c3)=NO2)CCN(C(=O)Cc2ccc(F)cc2)CC1", "note": "(stereo not drawn)", "hERG current change (%, negative = inhibition) at 10uM": -7.08}, {"smiles": "CCCCNc1c(-c2ccc(OC)c(SC3CCCCC3)c2)nc2cnccn12.O=C(O)C(F)(F)F", "hERG current change (%, negative = inhibition) at 10uM": -14.4}, {"smiles": "CC(C)(C)c1ccc(S(=O)(=O)Nc2ccc(C(=O)N3CCCC3)cc2)cc1", "hERG current change (%, negative = inhibition) at 10uM": -61.9}, {"smiles": "CC1CCCC(C)N1CCCNC(=O)C(=O)Nc1ccc2nc3n(c(=O)c2c1)CCCCC3", "note": "(stereo not drawn)", "hERG current change (%, negative = inhibition) at 10uM": 16.8}, {"smiles": "COc1ccc2[nH]c(=O)c(CN(C(=O)C(C)C)c3ccccc3OC)cc2c1", "hERG current change (%, negative = inhibition) at 10uM": -2.54}, {"smiles": "COc1ccc(C(=S)N2CCN(c3cccc(Cl)c3)CC2)c(OC)c1", "hERG current change (%, negative = inhibition) at 10uM": 3.25}, {"smiles": "Cc1ccc2[nH]c3c(c2c1)CN(C)CC3.Cl", "hERG current change (%, negative = inhibition) at 10uM": -5.01}, {"smiles": "CCCn1ccnc1SC(C)C(=O)Nc1c(C)n(C)n(-c2ccccc2)c1=O", "note": "(stereo not drawn)", "hERG current change (%, negative = inhibition) at 10uM": 16.9}]}]}
